The entries come from a sample that favours hits as a whole.
Cycloheximide cs = Cycloheximide Counterscreen for Small Molecule Inhibitors of Shiga Toxin; cell reporter, cycloheximide protein synthesis inhibition counterscreen; max response, %; 300,000 tested, 12% active; AID 2314, 2010; in the data active = max response mostly above about 13%, no sharp cut-off; inactive = mostly below about 14%; also: read at 38.3 µM for the half of the compounds with a filed dose; 0% is about no effect
RE007 growth inh = qHTS Assay for Inhibitors of the HIV-1 protein Vpr; AID 651644, 2012; Potency, µM (highest dose often 92.2 µM), for the others: at the highest dose activity change, negative = less growth, actives largely listed as inhibitors; S. pombe RE007 Vpr strain, BacTiter-Glo ATP luminescence, 24 h; 360,000 tested, 0.21% active; active = well fitted falling curve with a large enough effect; inconclusive = small, poorly fitted or top-dose-only effect; inactive = no such curve, though single readings can be large or run the other way; also: potency is read from the fitted curve at half-maximal effect; % is scaled to controls: 0 for no effect and ±100 for the full control effect; nearly all actives have a fitted effect of over 50% in size
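Fission yeast RE007 carrying one integrated HIV-1 vpr copy, seeded at OD 0.01 in PMG+AL medium with 23 nL pinned compound. Grown 24 h at 30 degrees; viability read by BacTiter-Glo luminescence after 5 min.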
FBPA Giardia inh = qHTS Assay for Inhibitors of Fructose-1,6-bisphosphate Aldolase from Giardia Lamblia | A8B2U2 | purified Giardia FBPA | Potency, µM (highest dose often 59.6 µM), inactives show top-dose activity, negative = inhibition, most hits filed as inhibitors | 290,000 tested, 0.71% active | AID 2451, 2010; also: potency is read from the fitted curve at half-maximal effect; % is scaled to controls: 0 for no effect and ±100 for the full control effect; nearly all actives have a fitted effect of over 55% in size
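Giardia FBPA (40 nM reagent) was preincubated 10 min at RT with compound (up to 57.5 uM final), then substrate plus GAPDH/TPI/NAD/arsenate coupling system with diaphorase/resazurin was added; resorufin fluorescence (525/598 nm) was read after 20 min.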
Tb PYK inh = qHTS of Trypanosoma Brucei Inhibitors. pyruvate kinase (Trypanosoma brucei), Q57TT1. TbPYK enzyme, Kinase-Glo Plus ATP luminescence, 45 min. 410,000 tested, 0.12% active. Potency, µM (series often up to 76.8 µM), for inactives: top-dose activity, negative = inhibition, usual class: inhibitors; also: potency is read from the fitted curve at half-maximal effect; % is scaled to controls: 0 for no effect and ±100 for the full control effect; nearly all actives have a fitted effect of over 50% in size
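TbPYK + substrate in 50 mM TEA pH 7.2, 100 mM KCl, 10 mM MgCl2, 0.05% BSA, 0.01% Tween-20; cpd pinned; ADP 130 uM final; 45 min RT; Kinase-Glo Plus 10 min; luminescence endpoint.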
LmPK inh = qHTS Assay for Inhibitors of Leishmania Mexicana Pyruvate Kinase (LmPK); Q27686; purified LmPK, Kinase-Glo ATP luminescence, 1 h; Potency, µM (highest dose often 57.5 µM), for inactives: at the highest dose activity change, negative = inhibition, hits mostly inhibitors; 290,000 tested, 0.37% active; AID 1721, 2009; also: potency is read from the fitted curve at half-maximal effect; % is scaled to controls: 0 for no effect and ±100 for the full control effect
Target sequence (Q27686 whole entry, looked up): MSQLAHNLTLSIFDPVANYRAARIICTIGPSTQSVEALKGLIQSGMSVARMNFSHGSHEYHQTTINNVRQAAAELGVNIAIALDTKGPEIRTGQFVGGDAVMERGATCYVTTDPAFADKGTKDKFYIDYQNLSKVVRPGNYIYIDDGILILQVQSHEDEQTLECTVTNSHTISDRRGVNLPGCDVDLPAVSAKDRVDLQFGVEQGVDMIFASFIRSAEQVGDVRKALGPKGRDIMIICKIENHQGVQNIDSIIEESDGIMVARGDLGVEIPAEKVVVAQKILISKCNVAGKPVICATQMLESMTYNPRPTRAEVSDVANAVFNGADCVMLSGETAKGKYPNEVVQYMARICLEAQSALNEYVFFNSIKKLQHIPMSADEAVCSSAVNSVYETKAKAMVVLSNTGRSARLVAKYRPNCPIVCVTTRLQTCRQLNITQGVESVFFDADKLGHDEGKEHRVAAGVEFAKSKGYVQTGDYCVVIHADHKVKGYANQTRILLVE
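Purified LmPK (0.1 nM) converted ADP (0.1 mM) to ATP with PEP (0.5 mM) in imidazole buffer pH 7.2 with KCl and MgCl2, 1 h at room temperature. ATP was read by Kinase-Glo luminescence; data normalized to uninhibited and no-enzyme controls.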
Shiga toxin inh = A qHTS for Small Molecule Inhibitors of Shiga Toxin; AID 2315, 2010; inhibition, % at 38.7 µM; Vero cells, Shiga toxin protein synthesis inhibition reporter; 290,000 tested, 9.2% active; in the data active = inhibition mostly above about 28%, no sharp cut-off; inactive = mostly below about 43%; also: 0% is about no effect
* = called active by the depositor; u = inconclusive; x = not tested or not shown; + = active, no number; ! = not confirmed by another sample; [ ] = dose if it differs, or a comment. Unless noted, calls follow the shape of the dose curve; as a rule, active = well fitted curve in the direction sought with a large enough effect; inconclusive = small, poorly fitted or top-dose-only effect, or another doubt; inactive = no such curve, though single readings can be large; an effect the other way counts as inactive or inconclusive.

SMILES	Cycloheximide cs	RE007 growth inh	FBPA Giardia inh	Tb PYK inh	LmPK inh	Shiga toxin inh
Cc1ccc(NC(=O)NC(=S)NC(=O)c2ccccc2)cc1	48*	-9%	u	-4%	8%	88*
COc1cc(/C=C/C(=O)OCC(=O)Nc2ccc([N+](=O)[O-])cc2)ccc1O	-2	-9%	-13%	-4%	4%	3
CNC(=O)c1ccccc1Nc1ccc(SC(F)F)cc1	23*	5%	6%	-16%	-1%	24*
NNc1nc2sc3c(c2c(=O)n1Cc1ccccc1)CCC3	12	8%	-9%	-4%	-2%	32
CCn1c(O)c(/C=N/NC(=O)c2ccccc2)c(=O)n(CC)c1=S	47*	6%	9%	-1%	-1%	52*
OCCCNCc1ccc(-c2ccccc2)cc1	1	1%	-1%	-23%	3%	30
Cc1cc(-c2nnc(CCC(=O)NCc3ccc(F)c(F)c3)o2)no1	-3	47%	6%	1%	1%	-10
Cc1nc(N)nc(N/N=C/c2ccccc2)n1	14*	9%	-16%	-5%	-9%	41*
CC(=O)c1ccc(Nc2nc(N3CCOCC3)nc(N3CCOCC3)n2)cc1	17*	-4%	-2%	6%	-1%	31
CNC(=O)N(O)C1N(/N=C/c2ccccc2F)C(=S)SC1(C)C (centres undefined)	-4	-1%	-24%	1%	-1%	-10
CO[C@H]1COC(=O)C/C=C\[C@H](C)[C@@H](OC)COC(=O)[C@@H](C)NC(=O)C/C=C\[C@@H]1C	x	x	5%[12.9 µM]	x	x	x
C=CCN1C=CC(=CC=C(C#N)C#N)C=C1	21*	1%	-7%	3%	-3%	74*
Cc1[nH]c2ccccc2c1/C=N/NC(=S)NCc1ccccc1	13	-18%	-11%	1%	6%	-11
CNc1cc([N+](=O)[O-])ccc1OCc1ccccc1	27*	-1%	-25%	-5%	1%	90*
Cc1cc(C)cc(NC(=O)CCCN2C(=O)COc3ccc(C)cc32)c1	x	x	x	-6%	x	x
CC(=O)Nc1ccc(C2C(C)CCC3C(=O)N4C(CCC(C)[C@@H]4c4ccc(NC(C)=O)cc4)C(=O)N32)cc1 (some centres undefined)	x	x	1%[12.9 µM]	x	x	x
CC1(C)C(=O)CC[C@@]2(C)C1CC(O)[C@@]1(C)C3=CC(=O)OC(c4ccoc4)[C@]3(C)CCC21 (some centres undefined)	x	x	3%	x	x	x
NC(=O)c1ccccc1N/C=C/C(=O)c1ccc(Cl)cc1Cl	33*	-19%	2%	-14%	16µM*	72*
O=C(c1ccccc1)c1ccc2nc(-c3ccco3)c(-c3ccco3)nc2c1	36*	-3%	u	u	-4%	56*
Cn1cccc1C(=O)OCC(=O)c1cc2ccccc2o1	29*	u	-1%	-2%	-2%	62*
COc1cc(OC)cc(C(=O)NCc2n[nH]c(=S)n2-c2ccccc2OC)c1	-2	6%	-17%	11µM*	u	-3
N=C1C(c2nc3ccccc3s2)=C(O)CN1Cc1ccccc1	30*	-7%	-1%	1%	-3%	+
Cc1onc(-c2ccccc2Cl)c1C(=O)Oc1cc(F)cc(F)c1	x	x	x	-4%	x	x
CCCCc1ccc(NC(=O)OC)cc1	12	11%	-2%	-5%	-7%	46*
COc1ccc(COc2cc(-c3cccc(OC)c3)nc3ccc(N)cc23)cc1	37*!	-15%	-10%[89.2 µM]	-4%	9%	61*!
SMILES	Cycloheximide cs	RE007 growth inh	FBPA Giardia inh	Tb PYK inh	LmPK inh	Shiga toxin inh
CCn1cnc2c(oc3ccccc32)c1=O	24*	10%	-1%	3%	1%	52
COc1ccccc1/C=C/C=N/NC(=O)c1cccs1	44*	u	u	5%	-15%	116*
COc1ccccc1-c1nn2c(-c3ccccc3Cl)nnc2s1	-2	x	3%	x	7%	22
COc1ccccc1Cn1c(CNS(=O)(=O)c2c(C)cc(C)cc2C)nc2cccnc21	x	x	x	-11%	x	x
COC(=O)c1ccc(C(=O)OC)c(NC(=O)CSCC(=O)O)c1	5	19%	2%	-5%	2%	-4
COc1cccc(C(=O)O/N=C(\N)c2ccccn2)c1OC	10	-13%	14%	u	-20%	-6
CC(=O)Nc1ccc2oc(C)nc2c1	-1	15%	-4%	-13%	-6%	6
CC(C)CC(=O)Nc1ccc(-c2nnn(CC(=O)NCc3ccco3)n2)cc1	29*	4%	4%	-5%	1%	86*
Cc1ccccc1-c1noc(-c2nnn(-c3ccccc3C)c2N)n1	x	x	x	0%	x	x
COc1cccc(CC(=O)N2CCc3nc(-c4ccc(OC)cc4C)c4c(c3C2)CO[C@@H](c2ccccc2)C4)c1	x	x	4%[12.9 µM]	x	-1%[11.5 µM]	x
CCc1ccc(CNC(=O)CCc2nnc(Cc3cccc(C(F)(F)F)c3)o2)nc1	0	-13%	-2%	-8%	-1%	11
COc1cc(/C=N/NC(=O)COc2ccccc2C)ccc1OC(=O)c1cccs1	-6	3%	7%	3%	1%	0
O=C(Nc1ccc(NC(=O)c2ccco2)c(Cl)c1)c1ccccc1	47*	-3%	-1%	3%	-18%	79*
Cc1cc(C)n(C(=O)CNc2ccc(C)c(C)c2)n1	32*	-14%	-2%	0%	-15%	29
Nc1nc(F)nc2c1ncn2[C@@H]1O[C@H](COP(=O)(O)O)[C@@H](O)[C@@H]1O	x	x	x	2%	x	x
Cc1cc(=O)n(Cc2cccc(Cl)c2)c2c1c(C)nn2-c1ccccc1	x	x	x	3%	x	x
CC1CN(C(=O)CCC(=O)Nc2cc(F)ccc2F)c2ccccc2S1 (centres undefined)	x	x	x	-1%	x	x
COC(=O)c1cc(CNC(=O)CCCSc2ccccc2)ccc1OC	23*	10%	-6%	3%	1%	21
O=C(c1cnccn1)N1CCC[C@@]2(CCN(Cc3cc(C(F)(F)F)cc(C(F)(F)F)c3)C2)C1	x	x	2%	-9%	x	x
Cc1ccc(S(=O)(=O)CC(=O)Nc2ccccn2)cc1	-7	-3%	-1%	8%	2%	-1
